Test results from PubChem BioAssay AID740 (SRMLSC, 2007).
Out of some 96,000 compounds screened, about 65 (0.07%) were called active. The full list was thinned out, with actives kept by preference. Values without a mark were called inactive. No stated cut-off is given here; in the data, active means inhibition above about 25%; inactive means the rest.

experiment: unspecified inhibition readout at 50 µM (AID 740); conditions: unspecified screen; hits give high values

Row | Structure (SMILES) | inhibition
1 | O=C1CSC(=S)N1c1cccnc1 | inactive
2 | CCC1CCCCN1C(=O)Nc1ccc(F)cc1 (configuration not stated) | 0.1%
3 | O=C1Cc2ccccc2C(c2ccc(Br)cc2)N1 (configuration not stated) | inactive
4 | Cc1ccccc1C(=O)Nc1ccc2nc3n(c(=O)c2c1)CCC3 | 0.71%
5 | COc1ccc(OC)c(C2=NOC(C(=O)Nc3cc(C)nn3-c3ccccc3)C2)c1 (configuration not stated) | 48.2% (active)
6 | Cc1ccccc1NS(=O)(=O)c1ccc(C2CNC(=O)C2)cc1 (configuration not stated) | 0.38%
7 | Cc1ccc2nc(NC(=O)C3CCN(S(=O)(=O)c4cccs4)CC3)sc2c1 | 2.46%
8 | CC(=O)Nc1cc(-c2nn(C)c(=O)c3ccccc23)ccc1N1CCCCC1 | inactive
9 | CCOC(=O)CSc1nnc(C2CCCCC2)n1C | inactive
10 | CC(NC(=O)c1ccc(NS(C)(=O)=O)cc1)c1ccccc1 (configuration not stated) | 1.26%
11 | CC(C)(C)c1ccc(S(=O)(=O)n2c(CN3CCOCC3)nc3ccccc32)cc1 | 0.34%
12 | CCSc1nnc([C@H](Cc2ccccc2)NC(=O)OC(C)(C)C)o1 | 26.7% (active)
13 | Cc1nc2ccccc2c(=O)n1C1CCCCCC1 | 1.75%
14 | CC(C)c1ccc(C(=O)N(c2ccccn2)C(C)c2ccco2)cc1 (configuration not stated) | 4.01%
15 | CCS(=O)(=O)Nc1ccc(-c2ccc(NS(=O)(=O)CC)c(OC)c2)cc1OC | 0.7%
16 | CCC(CC)c1nnc(NC(=O)CN2C(=O)C3C4C=CC(C4)C3C2=O)s1 (configuration not stated) | inactive
17 | O=C(c1ccco1)N1CCN(c2cc(C(F)(F)F)nc3ncnn23)CC1 | 1.54%
18 | COCCCNC(=O)CCn1c(=O)c2ccccc2n(CC(=O)Nc2c(C)cccc2C)c1=O | 1.13%
19 | COc1ccc(OC)c(-n2c(SCC(=O)Nc3cc(C)on3)nnc2-c2c[nH]c3ccccc23)c1 | 25.7% (active)
20 | Cc1nc2ccc(NC(=O)C3CCN(S(=O)(=O)c4cccs4)CC3)cc2s1 | 30.7% (active)
21 | Cc1ccccc1NC(=S)C1=C(O)c2sccc2N(C)S1(=O)=O | inactive
22 | CC(=O)Nc1ccc2c(c1)nc(CCN1CCOCC1)n2C | inactive
23 | NC1C2CN(c3nc4c(cc3F)c(=O)c(C(=O)O)cn4-c3ccc(F)cc3F)CC12 (configuration not stated) | 27.2% (active)
24 | COCc1cc(=O)n2c(-c3ccccc3OC)n[nH]c2n1 | inactive

Row | Structure (SMILES) | inhibition
25 | N#Cc1ccccc1NC(=O)COC(=O)c1ccc2c(c1)OCCO2 | inactive
26 | CC1CCCN(C(=O)Nc2cccc(NC(=O)N3CCCC(C)C3C)c2)C1C (configuration not stated) | 0.11%
27 | CNC(=O)c1ccc(Oc2ccc(C(=O)NC)cc2)cc1 | 0.48%
28 | Cn1cnnc1SCC(=O)c1ccc2c(c1)CCCC2 | 1.31%
29 | O=S(=O)(/C=C/c1ccccc1)n1cnc2ccccc21 | 0.11%
30 | CCCN(CCC)C(=O)Cn1c(=O)n(CCCCC(=O)NC2CCCC2)c(=O)c2ccccc21 | 0.15%
31 | CC(C)(C)OC(=O)N[C@@H](Cc1ccccc1)c1nnc(SCC(=O)O)o1 | 0.84%
32 | O=C(c1cc(-c2ccc(Cl)cc2)n(-c2ccc(Cl)cc2)n1)N1CCOCC1 | 1.77%
33 | CC(NC(=O)C1CCCN1S(=O)(=O)c1cccc2cccnc12)c1ccccc1 (configuration not stated) | 3.39%
34 | Cc1nc2nc(-c3ccccc3)[nH]n2c(=O)c1Cc1ccccc1 | 62% (active)
35 | C=CCn1c(-c2cccn(Cc3cccc(Cl)c3)c2=O)n[nH]c1=S | 0.13%
36 | COc1ccc(C2C3=C(N=C4SCC(=O)N42)c2ccccc2CC3)cc1 (configuration not stated) | 1.1%
37 | O=c1c2ccccc2nc2c3ccccc3c(NCc3ccco3)nn12 | 0.85%
38 | COc1ccc(S(=O)(=O)Nc2ccc(C)cc2)cc1N(C)S(=O)(=O)c1ccc(Cl)cc1 | inactive
39 | C=CCn1c(SCc2c(C)noc2C)nc2sc(C)c(C)c2c1=O | 11.3%
40 | CN1C(=O)c2cccc3c(S(=O)(=O)Nc4ccccn4)ccc1c23 | 3.37%
41 | CC(C)(C)OC(=O)NCCc1nnc(SCC(=O)c2ccc(Cl)cc2)o1 | inactive
42 | Cc1ccc(CSc2nnc(-c3cccnc3)o2)cc1 | inactive
43 | Cc1cc(C(=O)Nc2c(C)n(C)n(-c3ccccc3)c2=O)cs1 | 28.9% (active)
44 | Cc1noc(C)c1CSc1nc2sc(C)c(C)c2c(=O)n1C1CCCC1 | 25.2% (active)
45 | CCc1c(C)nc2[nH]nc(NC(=O)C(F)(F)F)n2c1=O | 1.45%
46 | NC(=O)c1c(NC(=O)CSc2nnc(Cc3ccccc3)n2Cc2ccco2)sc2c1CCC2 | 27% (active)
47 | CCNc1nc(NCC)nc(SCCOC(=O)COc2ccc(Cl)cc2Cl)n1 | inactive
48 | O=C1CC(C(=O)Nc2ccccc2)C2(CCCCC2)O1 (configuration not stated) | 1.6%

Row | Structure (SMILES) | inhibition
49 | CSc1nnnn1-c1ccc(C(=O)OCC(=O)N2CCOCC2)cc1 | inactive
50 | OC(CN1CCOCC1)Cn1c(-c2cccc(Cl)c2)nc2ccccc21 (configuration not stated) | 1.12%
51 | O=C1NC2=C(CCc3ccccc32)C(c2ccc(Br)cc2)N1 (configuration not stated) | 70.4% (active)
52 | Cc1cccc(NC(=O)Cc2cccs2)n1 | 0.37%
53 | COC(=O)Cn1cc(C(=O)OC)c2ccccc21 | inactive
54 | COc1ccc2nnc(-c3ccccc3)n2n1 | 1.04%
55 | O=C1NCCCc2c1oc1cc(Br)c(O)c(Br)c21 | 4.63%
56 | CC(=O)Nc1cccc(C(=O)Nc2ccccc2C(=O)O)c1 | 0.32%
57 | CCOC(=O)c1c(NC(=O)CN2CCOCC2)sc2c1CC(C)(C)OC2 | 1.02%
58 | Cc1sc2nc3c4ccccc4c(NCc4ccco4)nn3c(=O)c2c1C | 26.7% (active)
59 | CCOC(=O)c1cnn(-c2ccccc2)c1-n1cccc1C(=O)C(=O)Nc1ccccc1C(F)(F)F | 74.2% (active)
60 | O=C(O)c1cc2nc(-c3ccc(F)cc3)cc(C(F)(F)F)n2n1 | 1.93%
61 | CCC(Oc1ccccc1)C(=O)Nc1ccc(-c2nnc(-c3ccco3)o2)cc1 (configuration not stated) | 28.2% (active)
62 | NS(=O)(=O)c1ccc(CCNC(=O)C2CCCCN2S(=O)(=O)c2ccccc2)cc1 (configuration not stated) | 80.3% (active)
63 | COc1ccc(S(=O)(=O)Nc2ccc(F)cc2)cc1N(C)S(=O)(=O)c1ccc(Cl)cc1 | inactive
64 | O=C(Nc1ccc2nc3n(c(=O)c2c1)CCCCC3)c1ccccn1 | 2.45%
65 | Cc1ccc(CNC(=O)CCS(=O)(=O)c2cccc3nsnc23)cc1 | 0.45%
66 | COc1cc(C(=O)N2CCC(c3nc(-c4cccnc4)no3)CC2)cc(OC)c1OC | inactive
67 | COc1cccc(CNC(=O)CCS(=O)(=O)c2cccc3nsnc23)c1 | 0.1%
68 | COC(=O)c1sc(S(=O)(=O)N2CCN(c3ccccc3)CC2)c(C(=O)OC)c1C | 1.69%
69 | COCCn1c(SCC(=O)Nc2cc(C)cc(C)c2)nnc1C(C)C | 1.46%
70 | COc1ccc(OC)c(-n2c(SCC(=O)NCc3ccco3)nnc2-c2c[nH]c3ccccc23)c1 | 0.83%
71 | CN1c2ccsc2C(O)=C(C(=O)Nc2ccccc2)S1(=O)=O | 26.4% (active)
72 | C=CCNC(=S)Nc1cccc2ccccc12 | 0.02%
